Assay results as given in PubChem BioAssay AID588849 (Broad Institute, 2011).
Measured potencies and affinities stand elsewhere. Activity calls are given as the source filed them. How the calls were made is not given here.

These compounds were tested against CAAX prenyl protease 2 (Homo sapiens) (UniProt Q9Y256) (assay: human Rce1 protease inhibitors, dose response, biochemical, yeast membranes, quenched-peptide fluorescence, cherry-pick (AID 588849)). Details: yeast membrane fractions expressing human Rce1, quenched-peptide fluorescence, 4 h; series mostly up to 10 µM; activity change, negative = inhibition: at the top concentration.
Chain of CAAX prenyl protease 2 (Homo sapiens) (Q9Y256 whole entry, looked up): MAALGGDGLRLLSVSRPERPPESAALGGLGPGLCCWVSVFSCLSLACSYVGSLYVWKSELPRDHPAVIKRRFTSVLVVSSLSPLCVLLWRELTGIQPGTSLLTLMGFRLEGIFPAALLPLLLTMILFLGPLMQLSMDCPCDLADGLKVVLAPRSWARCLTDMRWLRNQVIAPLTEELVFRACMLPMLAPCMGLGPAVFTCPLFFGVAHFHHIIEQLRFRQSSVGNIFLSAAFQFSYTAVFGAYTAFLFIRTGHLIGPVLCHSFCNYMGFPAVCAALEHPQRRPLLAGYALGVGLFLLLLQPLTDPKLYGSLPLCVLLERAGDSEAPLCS

Activity change, negative = inhibition, inactive:
COc1ccc(NS(=O)(=O)c2c(C)cc(C)cc2C)cc1 5.92%, CCn1cc(C(=O)NCCO)c(=O)c2cc(F)c(N3CCN(C)CC3)cc21 7.34%, CC(C)c1ccc(NC(=O)COc2nncc3ccccc23)cc1 -1.1%, Cc1nc2c(C)cccn2c(=O)c1NC(=O)COc1ccccc1 -3.68%, Cn1c(CCNS(=O)(=O)c2ccccc2)nnc1SCc1cccnc1 -5.95%, N=c1c(C(=O)NCc2ccc(F)cc2)cc2c(=O)n3ccccc3nc2n1Cc1cccnc1 43.3%, Cc1cccc(N2C(=O)c3cccc4c(N5CCCCC5)c([N+](=O)[O-])cc(c34)C2=O)c1C 7.91%, CCC1(c2ccccc2)NC(=O)N(CC(=O)Nc2ccc3c(C)cc(=O)oc3c2)C1=O (stereo not drawn) 138%, COc1ccc([N+](=O)[O-])cc1CSc1ccccn1 3.93%, CCCCCCCCNC(C)C(O)c1ccc(SC(C)C)cc1 (stereo not drawn) -17.8%, CCCOc1ccc(-c2c(C(=O)N/N=C/c3cccs3)nnn2-c2nonc2N)cc1 0.204%, Cc1cc(Cl)c2oc(C(=O)N3CCN(C(=O)c4ccco4)CC3)c(C)c2c1 -11.6%, COc1cccc(-c2cc(C(F)(F)F)n3ncc(S(=O)(=O)c4ccccc4)c3n2)c1 -7.38%, CC(C)[C@H](NC(=O)OCc1ccccc1)C(=O)OCC(=O)Nc1c(F)cccc1F -6.6% [at 3.5 µM], COc1ccc(S(=O)(=O)N(CC(=O)N2CCCC2)Cc2ccccc2)cc1 4.57%, O=C(Nc1cccc2ncccc12)c1cccnc1 -3.28%, CCCN(CCC)CCNC(=O)c1cc2c(-c3ccccc3F)nn(C)c2s1 1.59%, Cc1cc(C(=O)N/N=C/c2c3ccccc3cc3ccccc23)n[nH]1 -21.1%, Cc1ccc2nc(N(CCN(C)C)C(=O)c3ccc4ccccc4c3)sc2c1 -9.24%, Cc1c(Cl)c([N+](=O)[O-])nn1CC(=O)N1CCCc2ccccc21 -13.2%, Oc1c(N=NC(=S)Nc2ccccc2F)c2ccccc2n1Cc1ccccc1F -11.4%, COc1ccc(-c2cc(C(F)(F)F)nc(SCC(=O)NCc3cnn(C)c3C)n2)cc1OC -20.2%, CC(=O)Nc1ccc(Cl)cc1C1COC(=O)C1=N (stereo not drawn) 8.43%, O=C(COC(=O)c1ccccc1Cc1ccccc1)NC1CCS(=O)(=O)C1 (stereo not drawn) -12.4%, Cc1ccc(-c2c(C(=O)N/N=C/c3cccc(Cl)c3)nnn2-c2nonc2N)cc1 4.75%, c1ccc(CNc2nc(N3CCN(Cc4ccccc4)CC3)nc3ccccc23)cc1 26.3% [at 3.5 µM], COc1ccc(C2c3c(ncn(CCN4CCOCC4)c3=N)Oc3ccc4ccccc4c32)cc1 (stereo not drawn) -8.64%, CN(C)CC(C)(C)CNC(=S)NCc1ccc2c(c1)OCO2 -17.6%, Cc1cccc(-c2nnc(SCc3ccc(C#N)cc3)n2Cc2ccco2)c1 -2.37%, O=C1CN(C(=O)NCC(=O)N2CCCC2)c2ccccc2N1 -24.5%, O=C(c1cnc2n(c1=O)CCS2)N1CCN(C(c2ccccc2)c2ccc(Cl)cc2)CC1 (stereo not drawn) 18.3%, O=C(CN1C(=O)/C(=C\c2cccc(Br)c2)Oc2ccccc21)NCC1CCCO1 (stereo not drawn) -21.6%, CC(=O)N[C@@H](C)c1nc2ccccc2n1CCCN1CCN(c2nc(-c3ccc(C)cc3)cs2)CC1 5.44%, CC(C)c1cccc(OCC(=O)Nc2ccc(S(=O)(=O)Nc3ccccn3)cc2)c1 3.44%, COc1ccc(C2Nc3ccccc3C(=O)N2Cc2ccccc2)cc1COc1ccccn1 (stereo not drawn) 63.7%, CCn1cc(/C=C(\NC(=O)c2ccccc2F)C(=O)N2CCOCC2)c2ccccc21 6.21%, Cc1ccc(-c2cc3cccc[n+]3cc2-c2ccc(C)cc2)cc1 -24.3%, CCCCOC(=O)Nc1nc(C)c(C(=O)OCC)s1 2.25%
